High-throughput results deposited in PubChem by National Center for Advancing Translational Sciences (NCATS).
Hits are enriched below; roughly 8.1% of the tested compounds scored in any of these assays.
KB-3-1 tox – kills parental KB-3-1 adenocarcinoma cells; KB-3-1 viability, CellTiter-Glo ATP luminescence, 72 h; Potency, µM (highest dose often 46.1 µM), actives largely listed as cytotoxic; 400,000 tested, 1.4% active; AID 1347075; further: nearly all actives have a fitted effect of over 60% in size
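Viability of parental KB-3-1 cells, measured by CellTiter-Glo luminescence, followed a 72 h incubation at 37 °C with pinned compounds in phenol-red-free DMEM containing 10% FBS.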
MCF10A rerep – DNA re-replication induction in MCF 10a cells. MCF 10A DNA re-replication, Hoechst nuclear intensity, 48 h. Potency, µM (highest dose often 46.1 µM), hits mostly activators. 350,000 tested, 2.9% active. AID 624296; further: nearly all actives have a fitted effect of over 50% in size
ELG1 repair inh – inhibitors of ELG1-dependent DNA repair in HEK293T cells. HEK293T ELG1-luciferase reporter, luminescence, 16 h; DNA damage induced by 5-fluorouridine. Potency, µM (doses to about 46.1 µM), usual class: inhibitors. 330,000 tested, 2.3% active. AID 504467; further: nearly all actives have a fitted effect of over 55% in size
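Quantitative HTS, concentration-response format. 2,000 cells/well co-treated with 5-fluorouridine and compound, 16 hr in 5% CO2 at 37 °C; ONE-Glo luminescence read after 30 min.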
SW480 rereplic – induces DNA re-replication in SW480 colon adenocarcinoma cells | 340,000 tested, 1.8% active | Potency, µM (titrated, usually from 46.1 µM), usual class: activators | SW480 DNA re-replication, Hoechst DNA content imaging, 48 h | AID 624297; further: nearly all actives have a fitted effect of over 55% in size
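Readout is total intensity of Hoechst-stained nuclei, excited at 405 nm and collected at 500-530 nm. Compound treatment lasted 48 hr at 37 C in 5% CO2 before staining.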
KB-V1 MDR tox – KB-V1 MDR subline cytotoxicity; 400,000 tested, 3.4% active; KB-V1 MDR cells viability, CellTiter-Glo, 72 h; Potency, µM (top dose mostly 46.1 µM), usual class: cytotoxic; further: nearly all actives have a fitted effect of over 60% in size
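Cytotoxicity via CellTiter-Glo luminescence after 72 h compound exposure at 37 degrees C. Cells: drug-selected KB-V1 line, DMEM phenol-red free plus 10% FBS. Compounds tested at multiple concentrations; normalized data fitted to concentration-effect curves.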
Each line names hits and unclear results; the compound was inactive in the other large screens. The call rests on the fitted dose curve; in most records, active means well fitted curve in the direction sought with a large enough effect; inconclusive means small, poorly fitted or top-dose-only effect, or another doubt; inactive means no such curve, though single readings can be large; an effect the other way counts as inactive or inconclusive.

COc1ccccc1NC1=C(N2CCCCC2)C(=O)c2ccccc2C1=O	KB-3-1 tox 2.6µM, MCF10A rerep 3.3µM, ELG1 repair inh 1.8µM, SW480 rereplic 4.6µM
Cc1onc(-c2ccccc2)c1C(=O)c1c[nH]c(C(=O)NCc2ccncc2)c1	ELG1 repair inh 13µM
CCCCc1ccc(Nc2nc(CCC)cc(=O)[nH]2)cc1	KB-3-1 tox inconclusive, MCF10A rerep 5.8µM, ELG1 repair inh inconclusive, SW480 rereplic inconclusive, KB-V1 MDR tox inconclusive
COc1cc(C2C(C(=O)c3cc4ccccc4o3)=C(O)C(=O)N2c2cc(C)on2)cc(OC)c1OC (stereo unspecified)	MCF10A rerep inconclusive
COc1ccc(S(=O)(=O)Nc2ccc(O)c3ccccc23)cc1	KB-3-1 tox inconclusive, MCF10A rerep inconclusive, ELG1 repair inh 9.2µM, SW480 rereplic inconclusive, KB-V1 MDR tox inconclusive
CN(C)c1nc2c(N)ncnc2n1C1OC(CO)C(O)C1O (stereo unspecified)	none (no result: ELG1 repair inh)
COc1ccccc1/C=C\C(=O)NCC(=O)N/N=C(/C)c1cccc([N+](=O)[O-])c1	none
COCCCNc1nc(=S)[nH]c2cc(OC)c(OC)cc12	none
CNc1nc(Nc2ccc(C)c(Cl)c2)c2cnn(C)c2n1	KB-3-1 tox inconclusive, MCF10A rerep inconclusive, ELG1 repair inh inconclusive, KB-V1 MDR tox inconclusive
Cc1cccc(CSC(Nc2ccc(F)cc2)=C(C#N)C#N)c1	KB-3-1 tox 16µM, MCF10A rerep 15µM, ELG1 repair inh inconclusive, SW480 rereplic inconclusive, KB-V1 MDR tox inconclusive
Cc1ccc(C=Nc2ccccc2C(N)=O)cc1	KB-3-1 tox 7.3µM, MCF10A rerep 12µM, ELG1 repair inh inconclusive, SW480 rereplic inconclusive, KB-V1 MDR tox 5.8µM
Cc1ccccc1NC(=S)NCc1cccn1C	none
O=C(C1CCCN(S(=O)(=O)Cc2ccccc2)C1)N1CCc2ccccc21 (stereo unspecified)	MCF10A rerep inconclusive, ELG1 repair inh 26µM, KB-V1 MDR tox inconclusive
CCOC(=O)c1sc2nc(N3CCOCC3)c3c(c2c1N)CCCC3	none
O=C(Nc1nc2ccccc2s1)c1c(F)cccc1Cl	KB-3-1 tox inconclusive, ELG1 repair inh inconclusive
CCCCOP(=O)(OCCCC)C(Nc1ccccc1)c1ccc2c(c1)OCO2 (stereo unspecified)	KB-3-1 tox inconclusive, MCF10A rerep inconclusive, ELG1 repair inh inconclusive, KB-V1 MDR tox 7.31µM
C#CCNC(=O)C1CCN(c2cc(C)nc(-c3ccccc3)n2)CC1	ELG1 repair inh inconclusive
Cc1sc(-n2c(C)cc(/C=N/n3cnnc3)c2C)c(C#N)c1C	ELG1 repair inh inconclusive, KB-V1 MDR tox inconclusive
COc1ccc(-n2c(C)cc(C(=O)COc3ccc(C)nc3[N+](=O)[O-])c2C)cc1	KB-3-1 tox inconclusive, MCF10A rerep 21µM, SW480 rereplic inconclusive, KB-V1 MDR tox inconclusive
NC(=S)N=Nc1c(O)n(Cc2ccc(F)cc2)c2ccccc12	MCF10A rerep inconclusive, ELG1 repair inh inconclusive
CC(=O)/C=C\c1cn(-c2ncc(C(F)(F)F)cc2Cl)c2ccccc12	KB-3-1 tox 21µM, MCF10A rerep inconclusive, SW480 rereplic inconclusive, KB-V1 MDR tox inconclusive
CC1CCN(CCCNC(=O)c2ccc(CS(=O)(=O)Cc3ccc(Cl)cc3)o2)CC1	ELG1 repair inh inconclusive, KB-V1 MDR tox inconclusive
COc1ccc(/C=N/NC(=O)c2[nH]c3ccc(Br)cc3c2-c2ccccc2)c(C(=O)O)c1OC	ELG1 repair inh inconclusive
Cc1ccc(OCC(=O)Nc2cc(S(=O)(=O)N3CCOCC3)ccc2N2CCCC2)cc1	ELG1 repair inh inconclusive, SW480 rereplic inconclusive
COc1ccc(C(=O)/C(Br)=C/C(=O)O)cc1	MCF10A rerep 21µM, SW480 rereplic inconclusive (no result: KB-3-1 tox, ELG1 repair inh, KB-V1 MDR tox)
COc1ccccc1-c1cc(C(F)(F)F)nc(N2CCCCC2)n1	none
C/C(=N\NC(=O)C1COc2ccccc2O1)c1ccccn1 (stereo unspecified)	KB-3-1 tox inconclusive, MCF10A rerep 18µM, ELG1 repair inh inconclusive, KB-V1 MDR tox inconclusive
Cc1nnc(NC(=O)c2ccc(-c3ccc([N+](=O)[O-])cc3)o2)s1	KB-V1 MDR tox inconclusive
COc1ccc(Nc2ncc(C(=O)N3CCN(c4ccc(F)cc4)CC3)c3ccccc23)cc1	KB-3-1 tox inconclusive, ELG1 repair inh 20.6µM, KB-V1 MDR tox inconclusive
C[C@]12CC[C@@H]3c4ccc(O)cc4CC[C@H]3[C@@H]1CC[C@@H]2O	MCF10A rerep inconclusive, SW480 rereplic inconclusive, KB-V1 MDR tox inconclusive
COc1ccc(/C=N\NC(=O)c2ccccc2Br)cc1COc1ccccc1	SW480 rereplic inconclusive
